The results in this text go back to PubChem BioAssay (NCATS).

Results filed as inconclusive are left out. The source made the active and inactive calls. Unless noted, the call rests on the fitted dose curve.

Test [1] addresses Estrogen receptor (Homo sapiens) (UniProt P03372). Put plainly: qHTS assay for small molecule antagonists of estrogen receptor alpha signaling (AID 588513; active means well fitted curve in the direction sought with a large enough effect in the signal ratio, with a control signal flat, not every such curve was filed as active; the % refers to the signal ratio; further: potency means the concentration at half of the fitted maximal effect). The method, boiled down: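 Beta-lactamase reporter, antagonist mode, HEK 293 GripTite cells; 0.5nM E2 stimulus, 18 h, 37 C; CCF4 dye 2 h RT; fluorescence. IC50 and efficacy from Hill fits, normalized to E2 and DMSO.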
On the technique in general: In qHTS, concentration-response curves come from the screen itself.

Test [2] has as its target Androgen receptor (Homo sapiens) (UniProt P10275). The experiment in a line: qHTS assay for small molecule antagonists of androgen receptor signaling (AID 588516; active means well fitted curve in the direction sought with a large enough effect in the signal ratio, with a control signal flat, not every such curve was filed as active; the % refers to the signal ratio; further: potency means the concentration at half of the fitted maximal effect). The method, boiled down:
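HEK293 AR-UAS-bla cells, 10% dialyzed FBS medium; cpd titration + R1881 10 nM final, 16 h 37 C; CCF4 2 h RT; FRET ratio; IC50/efficacy via Hill fit.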

In test [3] the target is Bile acid receptor (Homo sapiens) (UniProt Q96RI1). The experiment in a line: qHTS assay for small molecule antagonists of farnesoid X receptor signaling (AID 588526). Further: potency means the concentration at half of the fitted maximal effect. The procedure, abridged: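 Concentration-response titrations were fitted to the Hill equation for half-maximal inhibition and maximal response, with data normalised to 50 uM chenodeoxycholic acid and DMSO control wells. Cells: FXR-UAS-bla HEK293T, dialyzed FBS.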

A short description of test [4]: qHTS assay for small molecule activators of the human pregnane X receptor (PXR) signaling pathway (AID 720659; call rule not given here; further: 0% is about no effect).
For test [5], the target named is Peroxisome proliferator-activated receptor gamma (Homo sapiens) (UniProt P37231). Put plainly: qHTS assay for small molecule antagonists of peroxisome proliferator-activated receptor gamma signaling (AID 588537; active means well fitted inhibition curve with a large enough effect in the signal ratio, with a control signal flat, not every such curve was filed as active; the % refers to the signal ratio;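 further: reporter cells co-stimulated with 50 nM rosiglitazone agonist during compound treatment; % of control where 0% means no effect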). The method, boiled down:
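PPAR-gamma-UAS-bla HEK293 cells (3000/well, 1% charcoal/dextran-stripped FBS) were preincubated 6-6.5 h at 37 C, given titrated compounds, then stimulated with 50 nM rosiglitazone for 16 h. Beta-lactamase activity was read with CCF4 dye; IC50 came from Hill fits.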

Test [6] addresses Bile acid receptor (Homo sapiens) (UniProt Q96RI1). The experiment in a line: qHTS assay for small molecule agonists of farnesoid X receptor signaling (AID 588527).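 Further: series mostly up to about 77 µM; 0% = vehicle basal and 100% = reference agonist.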 The settings on record: HEK293T FXR-UAS-bla, beta-lactamase ratio, 16 h; activation: stronger effect = higher value. The method, boiled down:
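FXR-UAS-bla HEK293T cells (10% dialyzed FBS) preincubated 5-7 h at 37 C, then compounds at up to 92 uM for 16 h at 37 C. CCF4 beta-lactamase read-out after 2 h RT. Normalized to chenodeoxycholic acid (100 uM) and DMSO; Hill fit gave EC50 and efficacy.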

Test [7] is described as follows: qHTS assay for small molecule agonists of retinoid X receptor alpha signaling (AID 588544). The following applies: HEK293T RXRa-UAS-bla, beta-lactamase reporter, 18 h; 530 nm emission.
Test [8] in a line: qHTS assay for small molecule activators of the nuclear factor-kappa B (NF-kB) signaling pathway (AID 651749; active means well fitted activation curve with a large enough effect in the signal ratio; the % refers to the signal ratio; further: series mostly up to about 77 µM; % of control where 0% means no effect). The following applies: NF-kB-bla ME-180 cells, beta-lactamase FRET ratio, 16 h; activation: stronger effect = higher value. The method, boiled down: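 ME-180 cells stably carrying a beta-lactamase reporter under an NF-kB response element were exposed to compound or DMSO vehicle for 16 hr at 37C, 5% CO2. Pathway activation was read by FRET, since reporter expression disrupts FRET.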

The target of test [9] is Vitamin D3 receptor (Homo sapiens) (UniProt P11473). Put plainly: qHTS assay for small molecule antagonists of vitamin D receptor signaling (AID 588541).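 Further: receptor activated by calcitriol during compound treatment; series mostly up to about 77 µM; on the % scale 0 is the no-effect control and ±100 the full control effect.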 The procedure, abridged: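 VDR-UAS-bla HEK293T cells (2000/well, 2% charcoal-stripped FBS) were treated with titrated compounds plus 1-alpha,25-dihydroxyvitamin D3 (50 nM or 3 nM final) for 16 h at 37 C. CCF4 beta-lactamase fluorescence was read; Hill fits gave IC50.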

Test [10] shares this target. The experiment in a line: qHTS assay for small molecule agonists of vitamin D receptor signaling (AID 588543).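 Further: 0% = DMSO basal and 100% = reference agonist control.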 The method, boiled down:
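β-lactamase reporter, VDR-UAS-bla HEK293T, agonist mode. Cells plated 5 h at 37 °C, compound titration 16 h at 37 °C, CCF4 dye 2 h RT, ratio 460/530 nm. Hill fit → EC50, efficacy vs 50 nM 1α,25-(OH)2D3.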

Test [11] deals with Androgen receptor (Homo sapiens) (UniProt P10275). Put plainly: qHTS assay for small molecule agonists of androgen receptor signaling (AID 588515; active means well fitted curve in the direction sought with a large enough effect in the signal ratio, with a control signal flat; the % refers to the signal ratio; further: on the % scale 0 is the no-effect control and ±100 the full control effect). The settings on record: AR-UAS-bla HEK293, beta-lactamase ratio, agonist 16 h; stronger effect = higher value. The procedure, abridged:
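EC50 and efficacy came from Hill fits of titrations (up to 92 uM) normalized to 30 nM R1881 as 100% and DMSO as 0%. Compound exposure was 16 h at 37 C on AR-UAS-bla HEK293 cells, with a 405/460/530 nm CCF4 fluorescence read.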

A short description of test [12]: qHTS assay for small molecule agonists of the antioxidant response element (ARE) signaling pathway (AID 651741; active means well fitted activation curve with a large enough effect in the signal ratio; the % refers to the signal ratio; further: % of control where 0% means no effect). The procedure, abridged:
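ARE-bla HepG2 cells (beta-lactamase reporter under ARE control) were plated at 2,000 cells/well, preincubated 5 h at 37 C/5% CO2, then treated with DMSO-dissolved compounds for 16 h at 37 C; LiveBLAzer B/G FRET substrate added, fluorescence read after 2 h at room temperature.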

Chain of Peroxisome proliferator-activated receptor gamma (Homo sapiens) (P37231 whole entry, looked up): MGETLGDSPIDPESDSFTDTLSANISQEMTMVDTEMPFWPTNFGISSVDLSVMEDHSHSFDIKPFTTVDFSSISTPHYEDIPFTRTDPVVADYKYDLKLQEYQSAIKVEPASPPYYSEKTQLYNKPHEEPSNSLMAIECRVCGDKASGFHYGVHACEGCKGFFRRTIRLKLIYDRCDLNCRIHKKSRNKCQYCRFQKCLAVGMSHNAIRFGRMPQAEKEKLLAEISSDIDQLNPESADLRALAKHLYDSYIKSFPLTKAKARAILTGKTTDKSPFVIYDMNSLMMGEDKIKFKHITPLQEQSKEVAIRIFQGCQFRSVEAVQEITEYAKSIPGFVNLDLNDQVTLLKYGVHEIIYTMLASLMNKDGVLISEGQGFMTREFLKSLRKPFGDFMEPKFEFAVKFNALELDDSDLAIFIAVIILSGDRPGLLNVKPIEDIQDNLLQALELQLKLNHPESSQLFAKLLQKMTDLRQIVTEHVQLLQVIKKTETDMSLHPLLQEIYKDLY
Chain of Bile acid receptor (Homo sapiens) (Q96RI1 whole entry, looked up): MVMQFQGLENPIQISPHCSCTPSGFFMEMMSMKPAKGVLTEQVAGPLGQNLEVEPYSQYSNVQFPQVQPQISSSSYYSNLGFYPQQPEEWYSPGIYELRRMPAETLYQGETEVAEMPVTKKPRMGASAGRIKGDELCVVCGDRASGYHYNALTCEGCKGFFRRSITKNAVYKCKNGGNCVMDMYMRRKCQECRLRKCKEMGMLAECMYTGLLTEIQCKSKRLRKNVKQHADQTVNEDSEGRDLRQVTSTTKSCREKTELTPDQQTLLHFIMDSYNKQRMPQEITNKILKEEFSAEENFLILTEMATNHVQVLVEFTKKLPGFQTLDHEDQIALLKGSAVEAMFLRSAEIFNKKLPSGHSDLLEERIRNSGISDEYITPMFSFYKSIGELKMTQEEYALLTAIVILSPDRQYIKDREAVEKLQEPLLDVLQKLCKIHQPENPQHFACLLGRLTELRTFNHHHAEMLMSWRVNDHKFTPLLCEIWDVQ
Chain of Vitamin D3 receptor (Homo sapiens) (P11473 whole entry, looked up): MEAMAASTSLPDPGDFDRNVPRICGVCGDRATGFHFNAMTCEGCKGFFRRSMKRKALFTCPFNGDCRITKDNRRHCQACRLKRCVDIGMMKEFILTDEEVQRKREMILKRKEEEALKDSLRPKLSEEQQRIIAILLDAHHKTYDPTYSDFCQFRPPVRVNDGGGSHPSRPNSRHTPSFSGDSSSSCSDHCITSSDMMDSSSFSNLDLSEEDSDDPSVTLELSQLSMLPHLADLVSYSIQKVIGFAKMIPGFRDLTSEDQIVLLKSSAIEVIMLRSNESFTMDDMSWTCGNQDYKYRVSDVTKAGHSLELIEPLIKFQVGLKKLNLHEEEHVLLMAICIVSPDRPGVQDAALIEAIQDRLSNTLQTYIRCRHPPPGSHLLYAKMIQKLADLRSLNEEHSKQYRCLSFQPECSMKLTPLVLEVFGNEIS
Chain of Estrogen receptor (Homo sapiens) (P03372 whole entry, looked up): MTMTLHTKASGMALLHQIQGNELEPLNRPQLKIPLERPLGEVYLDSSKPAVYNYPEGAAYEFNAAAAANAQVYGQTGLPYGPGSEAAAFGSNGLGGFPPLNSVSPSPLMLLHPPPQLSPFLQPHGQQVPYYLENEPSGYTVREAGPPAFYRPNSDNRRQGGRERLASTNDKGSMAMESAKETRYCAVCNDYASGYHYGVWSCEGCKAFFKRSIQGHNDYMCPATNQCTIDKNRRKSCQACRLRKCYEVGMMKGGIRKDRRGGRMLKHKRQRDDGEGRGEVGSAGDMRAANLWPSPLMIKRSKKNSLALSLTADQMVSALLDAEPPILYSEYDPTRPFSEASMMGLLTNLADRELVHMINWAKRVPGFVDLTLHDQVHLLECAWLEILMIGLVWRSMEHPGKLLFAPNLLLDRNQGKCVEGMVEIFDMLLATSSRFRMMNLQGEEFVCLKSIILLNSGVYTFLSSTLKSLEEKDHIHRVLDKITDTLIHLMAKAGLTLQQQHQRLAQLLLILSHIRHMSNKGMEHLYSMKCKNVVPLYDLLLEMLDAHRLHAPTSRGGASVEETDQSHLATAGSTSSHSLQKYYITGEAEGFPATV
Chain of Androgen receptor (Homo sapiens) (P10275 whole entry, looked up): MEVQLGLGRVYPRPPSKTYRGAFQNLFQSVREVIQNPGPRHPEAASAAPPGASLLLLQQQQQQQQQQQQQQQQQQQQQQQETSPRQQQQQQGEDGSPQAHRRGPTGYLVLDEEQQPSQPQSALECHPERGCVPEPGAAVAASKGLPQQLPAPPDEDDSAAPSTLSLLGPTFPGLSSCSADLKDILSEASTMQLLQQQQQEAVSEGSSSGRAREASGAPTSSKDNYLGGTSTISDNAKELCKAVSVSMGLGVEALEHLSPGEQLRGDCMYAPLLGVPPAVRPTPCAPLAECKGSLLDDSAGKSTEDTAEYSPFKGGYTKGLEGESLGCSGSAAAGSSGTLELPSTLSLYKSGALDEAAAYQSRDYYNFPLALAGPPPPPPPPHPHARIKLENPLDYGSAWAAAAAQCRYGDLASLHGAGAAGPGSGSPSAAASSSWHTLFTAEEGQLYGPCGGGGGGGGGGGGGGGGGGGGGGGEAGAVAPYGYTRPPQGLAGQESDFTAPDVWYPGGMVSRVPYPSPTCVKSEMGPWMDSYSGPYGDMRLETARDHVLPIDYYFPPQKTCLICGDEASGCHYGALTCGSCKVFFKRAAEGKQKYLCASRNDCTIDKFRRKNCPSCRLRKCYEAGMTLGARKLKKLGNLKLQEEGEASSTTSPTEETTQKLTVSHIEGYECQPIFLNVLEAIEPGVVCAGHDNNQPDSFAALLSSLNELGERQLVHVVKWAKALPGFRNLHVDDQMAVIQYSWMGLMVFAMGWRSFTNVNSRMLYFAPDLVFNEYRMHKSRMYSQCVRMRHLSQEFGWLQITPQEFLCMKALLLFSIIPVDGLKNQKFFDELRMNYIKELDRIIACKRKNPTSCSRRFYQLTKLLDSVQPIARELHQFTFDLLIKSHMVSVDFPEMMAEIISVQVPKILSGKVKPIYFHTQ

Consider `CC1(C)CN=C(NN=C(/C=C/c2ccc(C(F)(F)F)cc2)/C=C/c2ccc(C(F)(F)F)cc2)NC1`, for which the figures for the Potency in [1], in test [2] and in test [3] were 14.1 µM [inhibitor] (active), 35.5 µM (active) and 31.6 µM (active), respectively. In addition, the call in test [4] was inactive.

`CC1(c2ccc(Oc3ccccc3)cc2)OC(=O)N(Nc2ccccc2)C1=O` (stereo not given): the Potency was 15.8 µM [inhibitor] (active) in [1] and 35.5 µM (active) in [3].

With `COc1cnc(OC)n2nc(NS(=O)(=O)c3c(OCC(F)F)cccc3C(F)(F)F)nc12`, the Potency result in test [1] and in test [5] was “inactive” in each case. In test [4], the compound was called inactive.

In the case of `Clc1ccc([C@@]2(Cn3cncn3)C[C@H](Br)CO2)c(Cl)c1`, the Potency entry in test [1] and in [3] was “inactive” each time. In addition, the activation was -2.3% (inactive) in test [6] and -1.71% (inactive) in test [8]. Besides, the max response in test [7] is -2.9%.

For `COP(=S)(OC)Oc1c(Cl)cc(C)cc1Cl`, the Potency result in [1], in test [5] and in test [9] was “inactive” in each case. Also, in test [10], the result was inactive. Moreover, the max response in test [7] stood at 0.267%. The activation in [8] was -0.0055% (inactive).

As to `CS/C(C)=N/OC(=O)N(C)SN(C)C(=O)O/N=C(\C)SC`, the activation is -1.29% (inactive) in [11], 3.69% (inactive) in [6] and -0.513% (inactive) in test [8]. Besides, the Potency result in test [2], in test [3] and in [12] was “inactive” in each case. The outcome in test [4] was inactive.

Turning to `OC(Cn1cncn1)(c1ccc(F)cc1)c1ccccc1F` (stereo not given), the Potency entry in test [1], in test [5], in [9] and in [12] was “inactive” throughout. Besides, in test [7], the max response is -7.56%. Moreover, the activation in [8] was 0.295% (inactive). Besides, the compound was called inactive in test [4].

For `CCSCc1ccccc1OC(=O)NC`, the Potency result in test [1], in test [3], in [5] and in [9] was “inactive” in each case. The activation in [6] was 3.09% (inactive). In addition, the result in [10] was inactive. Moreover, the max response in test [7] was -16.4%.

For the compound `CCOP(=S)(OCC)Oc1nc(Cl)n(C(C)C)n1`, the Potency result in test [1], in [5] and in [9] was “inactive” throughout. Moreover, the compound was called inactive in [10]. The activation in test [8] was 1.85% (inactive).

On to `CCOP(=O)(OCC)SCCSCC`, for which the Potency result in test [1] and in test [5] was “inactive” throughout. Moreover, in test [7], the max response was -10.7%. For the same compound, the activation in [8] was 0.345% (inactive). In addition, the compound was classed as inactive in test [4].

Turning to `CNC(=S)S`, the Potency result in [1], in [5] and in test [9] was “inactive” throughout. The outcome in [10] and in test [4] was inactive. Moreover, the max response in [7] is -26.8%. The activation in test [8] is -2.14% (inactive).

With `CCOP(=O)(NC(C)C)Oc1ccc(S(C)(=O)=O)c(C)c1` (stereo not given), the activation in [11] is 6.06% (inactive); in test [6], -2.2% (inactive); in [8], -0.438% (inactive). Moreover, the Potency result in test [2], in test [3], in test [5], in test [9] and in test [12] was “inactive” throughout. Besides, the call in test [10] was inactive.

Consider `O=P(O)(O)CN(CP(=O)(O)O)CP(=O)(O)O`, for which the Potency result in test [1] and in [5] was “inactive” in each case. In addition, the compound was classed as inactive in [10] and in test [4].

On to `CCOc1nc(C(Cl)(Cl)Cl)ns1`, for which the Potency entry in test [1], in test [5] and in [9] was “inactive” throughout. In addition, the call in [10] was inactive. Further, the activation in test [8] is 0.185% (inactive).

In the case of `Clc1ccc([C@@]2(Cn3cncn3)C[C@@H](Br)CO2)c(Cl)c1`, the Potency entry in test [1], in test [3], in test [5] and in [9] was “inactive” in each case. The activation is 3.84% (inactive) in [6] and -2.08% (inactive) in test [8]. In [10], the call was inactive.

For `O=C(O)C(F)(F)C(F)(F)C(F)(F)C(F)(F)C(F)(F)F`, the Potency result in [1], in [5], in test [9] and in test [12] was “inactive” in each case. Moreover, the call in test [10] was inactive. Also, the max response in [7] stood at 6.49%.

In the case of `CCC/C(=N\OCC)C1=C(O)CC(CC(C)SCC)CC1=O` (stereo not given), the Potency result in [1], in test [5], in test [9] and in [12] was “inactive” in each case. The result in test [10] and in test [4] was inactive. The max response in [7] is -4.54%. In addition, the activation in test [8] is 0.879% (inactive).

With `Cc1cc(Cl)ccc1OC(C)C(=O)O` (stereo not given), the Potency result in test [1], in test [5] and in test [12] was “inactive” each time. In [7], the max response is -5.5%. Further, in test [8], the activation was -2.72% (inactive). Besides, in test [4], the call was inactive.

`CCSC(C)CC1CC(=O)C(/C(CC)=N/OC/C=C/Cl)=C(O)C1` (stereo not given): the Potency result in test [1], in test [3], in [5] and in [9] was “inactive” throughout. The results for the activation in [11], in test [6] and in test [8] were 3.31% (inactive), 0.0799% (inactive) and 0.614% (inactive), respectively. The call in test [10] was inactive.

With `CC1=C(C(=O)Nc2ccccc2)SCCO1`, the activation in [11] is -8.15% (inactive); in test [6], -5.36% (inactive). Also, the Potency entry in test [2], in [3], in [5], in test [9] and in test [12] was “inactive” in each case. The result in [10] was inactive. Besides, in [7], the max response is -2.97%.

Take `CC(Oc1ccc(Cl)cc1Cl)C(=O)O` (stereo not given): the Potency result in [1], in test [5] and in [9] was “inactive” each time. Moreover, the activation in test [6] is -0.107% (inactive). Moreover, the compound was called inactive in test [10] and in [4].

With `CCOP(=S)(NC(C)C)Oc1ccccc1C(=O)OC(C)C` (stereo not given), the Potency entry in test [1], in test [3], in test [5], in test [9] and in test [12] was “inactive” each time. For the same compound, in [6], the activation is 8.84% (inactive). In addition, the outcome in test [10] was inactive.

`Nc1cnn(-c2ccccc2)c(=O)c1Cl`: the Potency result in test [1], in [5] and in test [9] was “inactive” throughout. The outcome in test [10] and in test [4] was inactive. The max response in test [7] is -6.12%. Also, the activation in test [8] is -0.283% (inactive).

For the compound `CNC(=O)/C=C(\C)OP(=O)(OC)OC`, the Potency entry in test [1], in [3], in [5] and in test [9] was “inactive” in each case. Also, the activation in test [6] is 6.76% (inactive). Moreover, the result in [10] was inactive. Also, the max response in test [7] was -13.8%.

Take `CCCN(CCC)c1c([N+](=O)[O-])cc(C(F)(F)F)c(N)c1[N+](=O)[O-]`: the Potency in test [1] was 31.6 µM [inhibitor] (active). For the same compound, the activation in test [6] was 9.33% (inactive).

For `CCOP(=O)(OCC)Oc1ccc2c(C)c(Cl)c(=O)oc2c1`, the activation in test [11] is -0.972% (inactive); in test [6] it was 2.16% (inactive); in [8], 0.977% (inactive). Further, the Potency result in test [2], in [3] and in [9] was “inactive” each time. Further, the max response in [7] turned out to be 2.41%.

As for `COP(=O)(OC)O/C(C)=C/C(=O)N(C)C`, the Potency entry in test [1] and in test [9] was “inactive” each time. The max response in test [7] is -0.0825%. Moreover, the outcome in test [4] was inactive.
